# Only some compounds are listed: those with a hit (about 4.1% of all), similar ones and a draw of the others.
# DAX1 inh-1: DAX1 (NR0B1) inhibitors on StAR promoter, primary screen, cell-based, luminescence, SF-1 (NR5A1), full-length DAX-1; inhibition, % at 6.8 µM; 370,000 compounds, 1.1% hits; HEK293T StAR-luciferase reporter, SF-1/DAX-1 repression relief;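 active = inhibition above the mean over all tested compounds plus 3 SD, cut at about 3.6% in these data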;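 note: 0% = DAX-1 cells with DMSO and 100% = cells lacking DAX-1 with DMSO; higher inhibition means more luminescence from relief of DAX-1 repression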
# hcDAF12 agonist: H. contortus DAF-12 nuclear receptor activators, primary screen, cell-based, luminescence, HEK293, lit1-tk-luc reporter; HEK293 hcDAF-12 lit1-tk-luc reporter; 0% DMSO, 100% Δ7-dafachronic acid; activation, % at 6.8 µM; 370,000 compounds, 1.4% hits; AID 652067, 2013;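 active = activation above the mean of all tested compounds plus 3 SD, cut at about 5.5% in these data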;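 note: 100% = response to 3 µM Δ7-dafachronic acid high control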
# DAX1 inh-2: DAX1 (NR0B1) inhibitors, primary screen, cell-based, HEK293, Gal4-DAX1, luciferase luminescence; Nuclear receptor subfamily 0 group B member 1 (Homo sapiens), P51843; HEK293 Gal4-DAX1 luciferase reporter; inhibition, % at 6.75 µM; 340,000 compounds, 0.99% hits; AID 504766, 2011;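 active = inhibition above the mean over all tested compounds plus 3 SD, cut at about 4.2% in these data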;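 note: 0% = DAX1-transfected cells with DMSO and 100% = empty-vector control cells with DMSO; inhibition shows as a rise in luminescence from relieved DAX1 repression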
# Target sequence (P51843 207-470 limits assumed): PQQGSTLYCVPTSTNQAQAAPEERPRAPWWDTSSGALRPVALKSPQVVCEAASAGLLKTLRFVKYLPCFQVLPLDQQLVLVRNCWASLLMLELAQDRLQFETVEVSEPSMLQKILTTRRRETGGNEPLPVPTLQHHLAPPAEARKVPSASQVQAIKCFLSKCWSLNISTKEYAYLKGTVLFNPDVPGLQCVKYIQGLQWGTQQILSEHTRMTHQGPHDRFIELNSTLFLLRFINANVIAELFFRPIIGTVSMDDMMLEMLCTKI
# ssDAF-12 act: S. stercoralis DAF-12 nuclear receptor activators, primary screen, cell-based, luminescence, HEK293, GRIP1 co-expression, lit1-tk-luc. Nuclear hormone receptor DAF-12 (Strongyloides stercoralis). HEK293 ssDAF-12/GRIP1 lit1-tk-luc reporter; % of 3 µM dafachronic acid response. activation, % at 6.8 µM. 370,000 compounds, 1% hits. AID 652126, 2013;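 active = activation above the mean over all tested compounds plus 3 SD, cut at about 0.9% in these data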;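 note: 0% = DMSO-only wells and 100% = 3 µM delta7-dafachronic acid wells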
# hgDAF-12 ag: H. glycines DAF-12 receptor agonists, primary screen, cell-based, luminescence, HEK293, GAL4 fusion, UAS-luciferase; activation, % at 6.8 µM; HEK293 GAL4-hgDAF12 UAS-luciferase reporter, agonist luminescence; normalized to butyrate control; 370,000 compounds, 1.8% hits; Nuclear hormone receptor DAF-12 (Heterodera glycines), GAL4 fusion;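 active = activation above a cutoff set at the mean of all screened compounds plus 3 SD, cut at about 10% in these data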;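 note: 0% = DMSO wells and 100% = sodium butyrate wells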
# Numbers without * were called inactive; . = no result shown.
SMILES,DAX1 inh-1,hcDAF12 agonist,DAX1 inh-2,ssDAF-12 act,hgDAF-12 ag
Cn1c(=O)c2c(ncn2CC(=O)OCC(=O)Nc2cc(Cl)ccc2C#N)n(C)c1=O,0,6.0*,1,1,0
Cc1cccc(NC(=O)c2cc3ccccc3c(=O)o2)n1,2,2,6.5*,0,10
CCCCOc1ccc2c(c1)C(=O)c1cc(O)ccc1-2,2,1,1,-1,11*
CCCNC(=O)Cn1cc(S(=O)(=O)N2CCCC2)c(S(=O)(=O)N2CCCC2)c1,3.9*,1,1,-1,2
O=c1cc(-c2ccc(O)cc2)oc2ccccc12,3,1,3,-1,9
O=C1c2nc3cc(-c4ccco4)[nH]n3c(=O)c2CN1C1CCCCC1,0,0,.,-2,2
Fc1ccc(-c2ncc3ccccn23)cc1,0,2,0,-1,5
O=C(c1ccccc1)N1CC[C@H]2[C@H](CCCN2Cc2ccccc2)C1,0,1,.,-2,0
Cc1cc[n+](C2=C([O-])c3ccccc3C(=O)/C2=N\S(=O)(=O)c2cccs2)cc1C,-1,3,4.5*,0,-3
O=C(NC(=S)Nc1nc2ccc(F)cc2s1)c1ccco1,2,5.8*,2,2.6*,5
Oc1ccc(/C=N/N2CCOCC2)c(O)c1O,-1,0,6.2*,-2,5
O=C(/C=C\c1ccccc1[N+](=O)[O-])Nc1ccccc1,1,4,3,0,11*
COc1ccccc1Nc1nc(-c2c(C)[nH]c3ccccc23)cs1,-1,5,0,1.3*,1
CCOC(=O)c1ccc(NC(=O)c2nn(CC)cc2Br)cc1,1,-2,2,-2,2
COc1c(Cl)ccc(Cl)c1C(=O)NC(=O)Nc1nc(C)cc(C)n1,-4,0,0,-2,-1
COc1ccc(CC(=O)Nc2cccc(-c3cn4ccccc4n3)c2)cc1,0,0,5.4*,-2,1
COc1ccc(OCC(=O)Nc2cc(-c3nn(C)c(=O)c4ccccc34)ccc2N2CCOCC2)cc1,-1,-1,-1,-1,1
Cn1nnc2cc(C(=O)Nc3ccccc3F)ccc21,1,0,-2,0,1
O=C(O)c1cccc(-n2cc(-c3cccc(C(F)(F)F)c3)cn2)c1,1,5,1,1,13*
CCOC(=O)/C(=C\c1c[nH]c2ccccc12)NC(C)=O,0,3,0,1.4*,-3
CCC(=O)Nc1cccc(-c2cn3cccc(C)c3n2)c1,0,1,.,-1,-1
CCc1ccccc1NC(=S)N(CCN(C)C)Cc1cccs1,1,0,0,-2,-1
COc1ccc(CN(C(=O)c2cc(=O)c3ccccc3o2)C2CCS(=O)(=O)C2)cc1OC (stereo not drawn),2,0,0,-1,1
CCOc1ccc(C(=O)NCCCCNC(=O)c2ccc(OCC)cc2)cc1,0,0,2,-2,6
CCCCNC(=O)N(C)c1nc2ccccc2s1,4,5.8*,0,-1,9
SMILES,DAX1 inh-1,hcDAF12 agonist,DAX1 inh-2,ssDAF-12 act,hgDAF-12 ag
O=C(NCCc1c[nH]c2ccccc12)c1cc2sccc2n1Cc1ccccc1,-1,-2,-2,-1,-2
CCC(C)c1ccc(NC(=O)c2ccco2)cc1 (stereo not drawn),3,3,-4,0,11*
O=C(O)/C=C/C(=O)Nc1ccc(-n2nccc2C(F)(F)F)cc1,0,1,4.2*,-1,2
C[C@@H]1OC(C2CCCCC2)N(C)[C@H]2C[C@H]3c4[nH]c5cccc(-c6cccc(F)c6)c5c4CCN3C(=O)[C@@H]12 (stereo partly drawn),-1,-4,.,-2,1
O=C(O)c1nccnc1C(=O)NCCc1c[nH]c2ccccc12,0,5.6*,1,0,-1
CCc1ccc(/C=N/NC(=O)c2ccccn2)cc1,2,6,0,0,11*
COC(=O)c1ccc(Cn2nnc3c(=O)[nH]c(C4CCCN(S(=O)(=O)c5ccc(C)cc5)C4)nc32)cc1 (stereo not drawn),0,5.6*,0,-1,-1
Cc1nonc1CN(C)C(=O)c1cc(COc2ccc(F)cc2Cl)on1,0,-3,-1,-1,4
COC(=O)C1C(=O)c2c([nH]c(C(=O)OC3CCCC3)c2C)CC1C (stereo not drawn),3,6.0*,2,0,9
COc1nc(C)nc2c1sc1nc3c(cc12)COC(C)(C)C3,3.9*,0,2,0,13*
COC(=O)[C@]12C[C@H](CC(=O)NCc3cccc4ccccc34)C(=O)N(Cc3ccccc3)C1=C[C@H](COCc1ccccc1)O[C@@H]2C,-1,-3,.,-1,-1
Cc1ccc(C(=O)NNC(=O)C2CSC3(C)CCC(=O)N23)cc1 (stereo not drawn),0,-2,1,0,0
CC(C)NC(=O)c1nc2ccccc2s1,0,3,-1,3.2*,1
N#C/C(=C\c1c(Cl)cccc1Cl)c1nc2ccccc2[nH]1,0,3,-1,0,0
COc1ccc(CCNC(=O)C/C(C)=N/NC(=O)c2cnccn2)cc1,4.2*,2,1,-1,5
N#C/C(=N/Nc1ccccc1F)C(=N)N1CCOCC1,1,0,0,-1,3
O=C(NCc1ccccn1)c1ccc(NC(=O)c2ccco2)cc1,1,-2,1,1.3*,-1
CC1=C(C(=O)NCCCOC(C)C)C2(CCC(C)CC2)OC1=O (stereo not drawn),-1,1,2,1.0*,-1
COc1ccc(Cl)cc1NC(=O)c1cc(-c2ccccc2)on1,0,5,3,-1,1
CCOC(=O)C1CCN(C(=O)c2cc(COc3ccc(OC)c4ccccc34)on2)CC1,1,6.3*,1,0,12*
Cn1c(/C(C#N)=C(\O)c2ccc([N+](=O)[O-])cc2)nc2ccccc21,0,5,0,0,0

# Screens (PubChem)
